The values below come from publication PMC11062922 (Nature Chemical Biology, 2023).

The test system of one test is AAK1. Further details: species or system human, MV4-11 + K-562 + COLO205 + SK-N-BE2 + OVCAR-8. As to conditions: read-out: apparent Kd, compound concentrations: 100 nM and 1000 nM (sheet 'Samples'), n = 1.
A further test concerns BMP2K. Further details: species or system human, MV4-11 + K-562 + COLO205 + SK-N-BE2 + OVCAR-8. As to conditions: read-out: apparent Kd, compound concentrations: 100 nM and 1000 nM (sheet 'Samples'), n = 1.
Another test deals with CLK1. Further details: species or system human, MV4-11 + K-562 + COLO205 + SK-N-BE2 + OVCAR-8. The following applies: read-out: apparent Kd, compound concentrations: 100 nM and 1000 nM (sheet 'Samples'), n = 1.
Another test concerns CLK4. Further details: species or system human, MV4-11 + K-562 + COLO205 + SK-N-BE2 + OVCAR-8. The following applies: read-out: apparent Kd, compound concentrations: 100 nM and 1000 nM (sheet 'Samples'), n = 1.
For the next test, the system named is CSNK2A1;CSNK2A3. Further details: species or system human, MV4-11 + K-562 + COLO205 + SK-N-BE2 + OVCAR-8. As to conditions: read-out: apparent Kd, compound concentrations: 100 nM and 1000 nM (sheet 'Samples'), n = 1.
Another test deals with FLT3. Further details: species or system human, MV4-11 + K-562 + COLO205 + SK-N-BE2 + OVCAR-8. As to conditions: read-out: apparent Kd, compound concentrations: 100 nM and 1000 nM (sheet 'Samples'), n = 1.
The next test concerns FLT4. Further details: species or system human, MV4-11 + K-562 + COLO205 + SK-N-BE2 + OVCAR-8. As to conditions: read-out: apparent Kd, compound concentrations: 100 nM and 1000 nM (sheet 'Samples'), n = 1.
Another test has as its system GAK. Further details: species or system human, MV4-11 + K-562 + COLO205 + SK-N-BE2 + OVCAR-8. As to conditions: read-out: apparent Kd, compound concentrations: 100 nM and 1000 nM (sheet 'Samples'), n = 1.
In another test the test system is GSK3A. Further details: species or system human, MV4-11 + K-562 + COLO205 + SK-N-BE2 + OVCAR-8. As to conditions: read-out: apparent Kd, compound concentrations: 100 nM and 1000 nM (sheet 'Samples'), n = 1.
The subject of a further test is GSK3B. Further details: species or system human, MV4-11 + K-562 + COLO205 + SK-N-BE2 + OVCAR-8. The following applies: read-out: apparent Kd, compound concentrations: 100 nM and 1000 nM (sheet 'Samples'), n = 1.
In a further test the test system is MELK. Further details: species or system human, MV4-11 + K-562 + COLO205 + SK-N-BE2 + OVCAR-8. The following applies: read-out: apparent Kd, compound concentrations: 100 nM and 1000 nM (sheet 'Samples'), n = 1.
A further test deals with NUAK1. Further details: species or system human, MV4-11 + K-562 + COLO205 + SK-N-BE2 + OVCAR-8. The following applies: read-out: apparent Kd, compound concentrations: 100 nM and 1000 nM (sheet 'Samples'), n = 1.
The next test relates to PAK4. Further details: species or system human, MV4-11 + K-562 + COLO205 + SK-N-BE2 + OVCAR-8. The following applies: read-out: apparent Kd, compound concentrations: 100 nM and 1000 nM (sheet 'Samples'), n = 1.
Another test concerns PKN1. Further details: species or system human, MV4-11 + K-562 + COLO205 + SK-N-BE2 + OVCAR-8. As to conditions: read-out: apparent Kd, compound concentrations: 100 nM and 1000 nM (sheet 'Samples'), n = 1.
A further test concerns RET. Further details: species or system human, MV4-11 + K-562 + COLO205 + SK-N-BE2 + OVCAR-8. The following applies: read-out: apparent Kd, compound concentrations: 100 nM and 1000 nM (sheet 'Samples'), n = 1.
A further test relates to SIK2. Further details: species or system human, MV4-11 + K-562 + COLO205 + SK-N-BE2 + OVCAR-8. The following applies: read-out: apparent Kd, compound concentrations: 100 nM and 1000 nM (sheet 'Samples'), n = 1.
The test system of another test is CSNK2A2. Further details: species or system human, MV4-11 + K-562 + COLO205 + SK-N-BE2 + OVCAR-8. As to conditions: read-out: apparent Kd; compound concentrations: 100 nM and 1000 nM (sheet 'Samples'), CATDS: 1.5998355653452E-2; n = 1.
The subject of test [1] is PKN3. Further details: species or system human, MV4-11 + K-562 + COLO205 + SK-N-BE2 + OVCAR-8. The following applies: read-out: apparent Kd, n = 1.
For the next test, the target named is Q6ZSR9 (human, UniProt Q6ZSR9). Further details: species or system MV4-11 + K-562 + COLO205 + SK-N-BE2 + OVCAR-8. As to conditions: read-out: apparent Kd; compound concentrations: 100 nM and 1000 nM (sheet 'Samples'), CATDS: 1.3986845405836199E-2; n = 1.
Q6ZSR9, sequence (Q6ZSR9 whole entry, looked up): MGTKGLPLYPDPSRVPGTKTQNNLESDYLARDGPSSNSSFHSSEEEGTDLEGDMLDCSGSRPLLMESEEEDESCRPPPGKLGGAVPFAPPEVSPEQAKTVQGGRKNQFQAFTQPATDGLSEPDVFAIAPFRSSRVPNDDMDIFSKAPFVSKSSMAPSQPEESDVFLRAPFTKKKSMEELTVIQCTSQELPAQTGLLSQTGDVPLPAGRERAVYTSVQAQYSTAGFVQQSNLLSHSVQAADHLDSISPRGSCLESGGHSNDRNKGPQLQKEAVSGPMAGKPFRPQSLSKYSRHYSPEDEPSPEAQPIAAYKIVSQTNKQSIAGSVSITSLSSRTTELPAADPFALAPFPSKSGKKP
Test [2] deals with PKN3. The following applies: hek293t cells.

Where two headings read alike, the source gives them in different places.
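Wherever IC50 is given: NanoBRET target engagement in HEK293T cells transiently expressing full-length PKN3 with C-terminal NanoLuc, displacement of fluorescent tracer K5 (500 nM), BRET read after 2 h equilibration at 37 °C.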

As to `Cn1ncc2c(N)ncnc21` [SKF-18267], the potency estimated from few doses in the test with AAK1 (CATDS: 4.0309487407882601E-3) was 1310 nM; in the test on BMP2K (CATDS: 3.9456431934801499E-3), 1380 nM; with CLK1 (CATDS: 4.6708282192626498E-3) it was 936 nM; with CLK4 (CATDS: 3.9570541670233801E-3) it was 1370 nM; with CSNK2A1;CSNK2A3 (CATDS: 3.9180257487408596E-3), 1410 nM; with FLT3 (CATDS: 6.0970372773572496E-3), 564 nM. For the same compound, the potency estimated from few doses in the test on FLT4 (CATDS: 3.68265662419527E-3) was 1670 nM; with GAK (CATDS: 4.6125077933925696E-3) it was 961 nM; in the test on GSK3A (CATDS: 6.4966954074714102E-3) it was 507 nM; with GSK3B (CATDS: 6.1120630546354802E-3) it was 562 nM; in the test with MELK (CATDS: 3.6400689102280299E-3), 1720 nM; in the test with NUAK1 (CATDS: 3.5163912979630598E-3), 1910 nM. Moreover, the potency estimated from few doses was 1330 nM with PAK4 (CATDS: 4.003241038036E-3), 1280 nM in the test on PKN1 (CATDS: 4.0652178532190096E-3), 906 nM in the test on RET (CATDS: 4.7446456770992903E-3) and 824 nM in the test on SIK2 (CATDS: 4.9685571215498103E-3).

Take `O=C1N=C(NCCc2ccc(Cl)cc2)S/C1=C\c1ccc2ncccc2c1` [RO4498479-000]: the potency estimated from few doses in the test on AAK1 (CATDS: 1.47357709485617E-2) was 257 nM; in the test on BMP2K (CATDS: 1.0596911535971001E-2), 487 nM; in the test with CLK1 (CATDS: 2.3801432407155699E-2), 123 nM; in the test with CLK4 (CATDS: 1.10234043350519E-2), 447 nM; with CSNK2A1;CSNK2A3 (CATDS: 1.63252209283915E-2) it was 216 nM; in the test with CSNK2A2, 224 nM. In addition, the potency estimated from few doses was 511 nM in the test with FLT3 (CATDS: 1.0367577324715899E-2); 483 nM in the test on FLT4 (CATDS: 1.0631245795833501E-2); 161 nM with GAK (CATDS: 1.9710228455472299E-2); 123 nM with GSK3A (CATDS: 2.3758867869594399E-2); 201 nM with GSK3B (CATDS: 1.7085262625281698E-2); 1000 nM in the test with MELK (CATDS: 8.0269577096188198E-3). Further, the potency estimated from few doses in the test with NUAK1 (CATDS: 8.4437303302316406E-3) is 860 nM; in the test on PAK4 (CATDS: 1.2005445098745401E-2), 375 nM; with PKN1 (CATDS: 9.0371010763674806E-3), 713 nM; with PKN3 [1] (compound concentrations: 100 nM and 1000 nM (sheet 'Samples'), CATDS: 1.12150497096419E-2) it was 431 nM; with Q6ZSR9, 282 nM; with RET (CATDS: 1.4080551975431E-2), 278 nM. For the same compound, the potency estimated from few doses with SIK2 (CATDS: 1.14849273453617E-2) is 410 nM.

With `CCn1c(-c2nonc2N)nc2c(C#CC(C)(C)O)nc(OC[C@@H](N)c3ccccc3)cc21` [GSK938890A], the potency estimated from few doses in the test with GSK3A (CATDS: 6.6915182583243901E-2) was 404 nM; in the test on GSK3B (CATDS: 6.5310864553074097E-2), 446 nM; with PAK4 (CATDS: 0.107853549418886), 88.3 nM; in the test with PKN3 [1] (compound concentrations: 100 nM and 1000 nM (sheet 'Samples'), CATDS: 0.20749541918588199), 23.6 nM. The IC50 came to 97.8 nM in the test on PKN3 [2] (read-out: Average, SD, n = 4); 310 nM in the test on PKN3 [2] (read-out: Rep 1); 31.2 nM in the test on PKN3 [2] (read-out: Rep 2); 28.1 nM with PKN3 [2] (read-out: Rep 3); 22.3 nM with PKN3 [2] (read-out: Rep 4).

Turning to `Cl.NCc1ccc(-c2nc(-c3ccc(Cl)c(O)c3)c(-c3ccncc3)[nH]2)cc1` [SB-476429-A], in the test with PKN3 [1] (compound concentrations:100 nM and 1000 nM (sheet 'Samples')), the potency estimated from few doses is 36 nM. For the same compound, the IC50 amounted to 243 nM in the test on PKN3 [2] (read-out: Average, SD, n = 4); 589 nM in the test with PKN3 [2] (read-out: Rep 1); 211 nM in the test on PKN3 [2] (read-out: Rep 2); 86.7 nM in the test on PKN3 [2] (read-out: Rep 3); 85.4 nM in the test with PKN3 [2] (read-out: Rep 4).
